Reference: PubChem BioAssay (NCATS)
Values joined by “and” are separate entries in the source; they are usually repeats but may differ in a detail not shown here. Equal entries are not always repeated. Results filed as inconclusive are left out. Active and inactive are the calls of the source. Unless noted, calls come from the whole dose curve; as a rule, active = well fitted curve in the direction sought with a large enough effect; inconclusive = small, poorly fitted or top-dose-only effect, or another doubt; inactive = no such curve, though single readings can be large; an effect the other way counts as inactive or inconclusive.

How the values were obtained:
[1] = Cell Viability - Hek293 (AID 427;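 active = compounds whose dose-response curve shows a full or clear partial loss of cell viability, called from curve shape rather than a numeric limit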;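 note: potency is the fitted concentration of half-maximal effect; cells exposed to compound for 40 hours at 37 °C before reading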); conditions: qHTS
Summary of the method: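 AC50 values derive from Hill-modelled concentration-response of ATP-based luminescence, normalized between DMSO-only and 100 uM tamoxifen controls. Cells were exposed in complete culture medium for 40 hr at 37 °C before detection.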

[2] = Cell Viability - HepG2 (AID 433; calls by dose curve;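 note: potency is the fitted concentration of half-maximal effect; potency for ATP loss meaning cytotoxicity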); conditions: qHTS
Summary of the method: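 In this qHTS format, a 40 h, 37 °C compound incubation of HepG2 cells in complete medium precedes a 20 min CellTiter-Glo step at room temperature. Tamoxifen and doxorubicin serve as positive controls; Hill-equation fits yield AC50.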

[3] = Cell Viability - SK-N-SH (AID 435; calls by dose curve;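 note: potency is the fitted concentration of half-maximal effect; compound exposure lasted 40 h at 37 °C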); conditions: SK-N-SH neuroblastoma cell viability qHTS
Summary of the method: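 Human neuroblastoma line, 40 h exposure at 37 °C, ATP quantified via luciferase luminescence; DMSO and 100 uM tamoxifen define 0 and 100% inhibition for AC50 fitting.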

[4] = biological target: Mitogen-activated protein kinase 10 (Mus musculus) (UniProt Q61831); test: JNK3 AlphaScreen Assay (AID 530; active = well fitted curve in either direction with a large enough effect, not every such curve was filed as active;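 note: kinase came from lysate of stimulated human HepG2 cells; signal reports phosphorylation of biotinylated GST-cJun 1-79 at Ser73 with 10 µM ATP; % is set by controls: 0 for no effect and ±100 for the full control effect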); conditions: JNK3 lysate, c-Jun phosphorylation; series mostly up to 57.1 µM
Summary of the method: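 Activity was read by AlphaScreen after JNK3-containing HepG2 lysate (cytokine pre-activated) phosphorylated biotinylated GST-cJun with 10 uM ATP at room temperature. Phospho-Ser73 cJun antibody with Protein-A acceptor beads provided detection.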

[5] = Cellular Toxicity (caspase-3) HUV-EC-C (AID 656); conditions: HUV-EC-C cells, caspase-3 activation (apoptosis), vehicle = 0, 100 µM tamoxifen = 100%; series mostly up to 92.2 µM;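 note: 0% = DMSO basal and 100% = 100 µM tamoxifen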
Summary of the method: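 Concentration-dependent caspase 3/7 induction was assessed in HUV-EC-C cells exposed for 16 hours. Data scaled between DMSO and tamoxifen (100 uM) controls.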

[6] = Cellular Toxicity (caspase-3) SHSY5Y (AID 657); conditions: SH-SY5Y caspase-3 activation, DMSO zero, 10 µM staurosporine = 100%; series mostly up to 91.7 µM;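 note: cells exposed to compound for 16 hours at 37 °C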
Summary of the method: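 Readout: caspase-cleaved peptide-aminoluciferin substrate driving luciferase light in SH-SY5Y neuroblastoma cells after 16 h treatment. Response normalized to DMSO and 10 uM staurosporine controls.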

[7] = Cellular Toxicity (caspase-3) MRC-5 (AID 659); conditions: MRC-5 cells, luminescence, normalized: DMSO 0%, 10 µM staurosporine 100%; series mostly up to 91.7 µM
Summary of the method: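 MRC-5 fibroblasts, 1500/well; 16 h cpd, 37 °C; Caspase-Glo 3/7, 1 h RT; lumi read. Norm: DMSO = 0%, 10 uM staurosporine = 100%. Hill-fit AC50 from qHTS conc-response.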

[8] = MultiTox-Fluor Cytotoxicity Assay - LYMP1-002 - Live Cells (AID 955); conditions: LYMP1-002 lymphoblastoid live-cell protease fluorescence viability; series mostly up to 46.1 µM; note: % is set by controls: 0 for no effect and ±100 for the full control effect
Summary of the method: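 After 16 h compound exposure at 37 C, live LYMP1-002 lymphoblastoid cells (2500/well) were quantified by cleavage of cell-permeant GF-AFC substrate, read at 405/510 nm after 60 min. Concentration-response fitted with Hill equation for AC50.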

[9] = Cell Viability - LYMP1-003 - Assay at 24 hr (AID 963); conditions: LYMP1-003 lymphoblastoid cell viability; series mostly up to 92.2 µM;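 note: plate controls were DMSO only for no effect and tetraoctylammonium bromide positive control for full effect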
Summary of the method: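 Concentration-response qHTS: ATP loss measured by CellTiter-Glo luminescence after 24 h compound exposure at 37 C. Cells were LYMP1-003 human lymphoblastoid, 2500 per well. AC50 derived via standard Hill equation modeling.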

[10] = Cell Viability - LYMP2-009 (AID 968); conditions: LYMP2-009 lymphoblastoid cell viability; series mostly up to 92.2 µM;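 note: 0% = DMSO alone and the full-kill end = tetraoctylammonium bromide at 92 µM; nearly all actives have a fitted effect of over 55% in size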
[11] = Cell Viability - LYMP2-017 (AID 972); conditions: LYMP2-017 lymphoblastoid cell viability; series mostly up to 92.2 µM;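 note: cells exposed to compound for 24 hours at 37 °C; % is set by controls: 0 for no effect and ±100 for the full control effect; nearly all actives have a fitted effect of over 55% in size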
Summary of the method: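 CellTiter-Glo luminescence (cellular ATP, 30 min RT) measured cytotoxicity after 24 hr compound treatment at 37 C. Cells were a human lymphoblastoid line, LYMP2-017, plated at 2500/well and incubated 5 hr first; concentration-response fitted with Hill equation for AC50.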

[12] = Cell Viability - LYMP2-025 (AID 976); conditions: LYMP2-025 lymphoblastoid cell viability; series mostly up to 92.2 µM;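 note: plate controls were DMSO only for no effect and tetraoctylammonium bromide control for full effect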
Summary of the method: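 Cytotoxicity read as loss of intracellular ATP (luciferase luminescence) after 24 h compound treatment at 37 C. Uses LYMP2-025 lymphoblastoid cells in 1536-well format; Hill-equation modelling gives AC50; tetraoctylammonium bromide as positive control.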

[13] = Cell Viability - LYMP2-024 (AID 988); conditions: LYMP2-024 lymphoblastoid cell viability; series mostly up to 92.2 µM;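 note: plate controls were DMSO only for no effect and 92 µM tetraoctylammonium bromide for full effect; nearly all actives have a fitted effect of over 60% in size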
Summary of the method: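 Cytotoxicity was taken as a decrease in ATP (CellTiter-Glo luminescence) after 24 hr compound exposure at 37 C of LYMP2-024 lymphoblastoid cells, 2500 cells/well. Concentration-response data were fitted to the Hill equation to give AC50.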

[14] = Cell Viability - LYMP1-002 - Assay at 40 hr (AID 994); conditions: LYMP1-002 lymphoblastoid cell viability; series mostly up to 92.2 µM;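 note: 0% = DMSO only and full inhibition = 92 µM tetraoctylammonium bromide; nearly all actives have a fitted effect of over 60% in size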
Summary of the method: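 Cytotoxicity was read as loss of cellular ATP (CellTiter-Glo luminescence) after 40 hr compound exposure at 37 C of 2500 LYMP1-002 lymphoblastoid cells per well. Concentration-response data were fitted with the standard Hill equation to give AC50.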

[15] = biological target: Peroxisome proliferator-activated receptor alpha (Homo sapiens) (UniProt Q07869); test: qHTS assay for small molecule agonists of the peroxisome proliferator-activated receptor alpha (PPARalpha) signaling pathway (AID 651778); conditions: PathHunter PPARalpha complementation, chemiluminescence, 6 h; stronger effect = higher value; note: % of control where 0% means no effect
Summary of the method: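 Enzyme-fragment complementation assay in which ligand-bound PPARalpha translocates and forms an active enzyme that generates chemiluminescence. Cells were plated overnight, exposed to compound for 6 hr at 37 C, and then given detection reagent for 60 min at room temperature.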

[16] = qHTS assay for small molecule agonists of the antioxidant response element (ARE) signaling pathway measured by Nrf2-dependant transcriptional activity - cell viability counter screen (AID 720653; active = well fitted curve in the direction sought with a large enough effect in the repeat runs; an effect the other way counts as inactive or inconclusive; note: % is set by controls: 0 for no effect and ±100 for the full control effect); conditions: ARE-bla HepG2 viability, CellTiter-Glo ATP luminescence, 16 h; stronger effect = lower value
Summary of the method: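 ARE-bla HepG2 cells treated with compounds for 16 h at 37C; this counter screen measures viability as intracellular ATP by CellTiter-Glo luminescence after 30 min at room temperature.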

[17] = Cell Viability - Renal Proximal Tubule (AID 545); conditions: renal proximal tubule cells viability; series mostly up to 91.7 µM;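 note: 0% = DMSO only and -100% = 100 µM tamoxifen; nearly all actives have a fitted effect of over 40% in size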
Summary of the method: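 In this qHTS format, normal rat kidney-derived proximal tubule cells in complete culture medium receive compound titrations, then sit 40 hours at 37 °C before luciferase-based ATP quantitation; potency is reported as AC50 from concentration-response curves.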

Chain of Peroxisome proliferator-activated receptor alpha (Homo sapiens) (Q07869 whole entry, looked up, the tested form may be a part): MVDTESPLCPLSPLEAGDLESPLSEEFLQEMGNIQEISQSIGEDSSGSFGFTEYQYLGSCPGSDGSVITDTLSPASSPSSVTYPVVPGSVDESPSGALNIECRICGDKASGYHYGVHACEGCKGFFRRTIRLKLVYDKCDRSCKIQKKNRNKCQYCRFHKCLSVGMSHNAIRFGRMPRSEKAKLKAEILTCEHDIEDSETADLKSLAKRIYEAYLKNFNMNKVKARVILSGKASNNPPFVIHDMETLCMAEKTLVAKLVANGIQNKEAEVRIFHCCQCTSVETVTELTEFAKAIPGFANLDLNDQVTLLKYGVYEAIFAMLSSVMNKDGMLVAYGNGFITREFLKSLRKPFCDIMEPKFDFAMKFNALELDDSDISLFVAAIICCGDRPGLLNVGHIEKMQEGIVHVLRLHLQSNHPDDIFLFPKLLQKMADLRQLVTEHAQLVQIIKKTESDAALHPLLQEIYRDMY

Nc1ccc(Cc2ccc(N)c(Cl)c2)cc1Cl
inactive: Potency [1] > 92 µM | Potency [2] > 92 µM | Potency [3] > 92 µM | Potency [4] | outcome [5] | outcome [6] | outcome [7] | outcome [8] | outcome [9] | Potency [10] | Potency [11] | Potency [12] | Potency [13] | Potency [14] | max response [15] 2.66% | max response [16] -8.13%

O=[N+]([O-])CCO
inactive: Potency [1] > 92 µM | Potency [2] > 92 µM | Potency [3] > 92 µM | outcome [17] | outcome [5] | outcome [6] | outcome [7] | outcome [8] | outcome [9] | Potency [10] | Potency [11] | Potency [12] | Potency [13] | Potency [14] | max response [15] -2.47% | max response [16] -2%

CC(=O)CCC(C)=O
inactive: Potency [1] > 92 µM | Potency [2] > 92 µM | Potency [3] > 92 µM | Potency [4] | outcome [17] | outcome [5] | outcome [6] | outcome [7] | outcome [8] | outcome [9] | Potency [10] | Potency [11] | Potency [12] | Potency [13] | Potency [14] | max response [15] -3.42% | max response [16] 0.0815%

COc1ccccc1N
inactive: Potency [1] > 92 µM | Potency [2] > 92 µM | Potency [3] > 92 µM | Potency [4] | outcome [17] | outcome [5] | outcome [6] | outcome [7] | outcome [8] | outcome [9] | Potency [10] | Potency [11] | Potency [12] | Potency [13] | Potency [14] | max response [15] -0.908% | max response [16] 6.75%

O=[N+]([O-])c1ccccc1O
inactive: Potency [1] > 92 µM | Potency [2] > 92 µM | Potency [3] > 92 µM | Potency [4] | outcome [17] | outcome [5] | outcome [6] | outcome [7] | outcome [8] | outcome [9] | Potency [10] | Potency [11] | Potency [12] | Potency [13] | Potency [14] | max response [15] -0.691% | max response [16] 5.01%

Oc1c(Cl)cccc1Cl
inactive: Potency [1] > 92 µM | Potency [2] > 92 µM | Potency [3] > 92 µM | Potency [4] | outcome [17] | outcome [5] | outcome [6] | outcome [7] | outcome [8] | outcome [9] | Potency [10] | Potency [11] | Potency [12] | Potency [13] | Potency [14] | max response [15] -1.21% | max response [16] 9.38%

COc1cc(-c2ccc(N)c(OC)c2)ccc1N
inactive: Potency [1] > 92 µM | Potency [2] > 92 µM | Potency [3] > 92 µM | outcome [17] | outcome [5] | outcome [6] | outcome [7] | outcome [8] | outcome [9] | Potency [10] | Potency [11] | Potency [12] | Potency [13] | Potency [14] | max response [15] -3.45% and -1.48% and -1.31% | max response [16] 19% and 0.28% and -8.23%

COC(=O)c1ccccc1N
inactive: Potency [1] > 92 µM | Potency [2] > 92 µM | Potency [3] > 92 µM | Potency [4] | outcome [17] | outcome [5] | outcome [6] | outcome [7] | outcome [8] | outcome [9] | Potency [10] | Potency [11] | Potency [12] | Potency [13] | Potency [14] | max response [15] -6.67% | max response [16] -7.9%

CC(Cl)(Cl)Cl
inactive: Potency [1] > 92 µM | Potency [2] > 92 µM | Potency [3] > 92 µM | Potency [4] | outcome [17] | outcome [5] | outcome [6] | outcome [7] | outcome [8] | outcome [9] | Potency [10] | Potency [11] | Potency [12] | Potency [13] | Potency [14] | max response [15] -3.93% and -1.58% | max response [16] 0.834% and -5.56%
